Experimental data as given in the supplement of paper PMC10849652.
Of roughly 7,900 targets only a part is listed; those with a hit were picked by preference. About 0.6% of all pairs of compound and target were hits.

Experiments:
Assay in all cases: log2 fold change, soluble protein after heating vs DMSO (PISA); higher = thermal stabilisation; K562 cells, 10 uM, 30 min; active = over 0.2 and 3.5 SD of the protein, either way, in both replicates (recomputed)
erlotinib = compound: C#Cc1cccc(Nc2ncnc3cc(OCCOC)c(OCCOC)cc23)c1 [erlotinib]
Method in brief: (§1)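 Soluble protein was defined as the supernatant after 21,000xg for 90 min. It came from K562 cells at 2×10^6 cells/mL given 10 μM compound for 30 min, heated in aliquots for 3 min across 48°C-58°C, pooled, and extracted in PBS with 0.5% NP-40 at 4°C, and was quantified by TMTpro 16plex LC-MS/MS with equalised channel sums. Thermal stability against control samples, from duplicates, is reported as log2 fold change.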

[1] = compound: C/C(=N\NC(=O)C1=CC(=CC=C1)S(=O)(=O)N2CCOCC2)/C3=C(C=CC(=C3)Cl)O
Method in brief: as §1

[2] = compound: C1=CC(=C(C=C1Cl)C2=NC3=NC=CN=C3C(=N2)NC4=CC=NC=C4)F
Method in brief: as §1

[3] = compound: C1=CC(=CC=C1C2=NC3=C(N2)C=C(C=C3)C(=O)N)OC4=CC=C(C=C4)Cl
Method in brief: as §1

[4] = compound: C1=CC2=C(C=CC(=C2)/C=C\3/C(=O)NC(=NCC4=CC=CS4)S3)N=C1
Method in brief: as §1

[5] = compound: C1=CC2=NC=CN=C2C=C1/C=C/3\C(=O)NC(=O)S3
Method in brief: as §1

[6] = compound: C1=CC=C(C=C1)C2=NC(=C(N2)C3=CC=NC=C3)C4=CC(=C(C=C4)Cl)O
Method in brief: as §1

[7] = compound: C1=CC=C2C(=C1)C3=NNC4=CC=CC(=C43)C2=O
Method in brief: as §1

[8] = compound: C1CCN(C1)C(=O)NC2=CC=CC(=C2)NC3=NC=C(C(=N3)NCCC4=CN=CN4)Br
Method in brief: as §1

[9] = compound: C1CN(CCC1(CC2=CC=C(C=C2)Cl)N)C3=NC=NC4=C3C=CN4
Method in brief: as §1

Measured: log2 fold change

RGS10 (UniProt O43665)
Sequence of UniProt O43665 (O43665 whole entry, looked up): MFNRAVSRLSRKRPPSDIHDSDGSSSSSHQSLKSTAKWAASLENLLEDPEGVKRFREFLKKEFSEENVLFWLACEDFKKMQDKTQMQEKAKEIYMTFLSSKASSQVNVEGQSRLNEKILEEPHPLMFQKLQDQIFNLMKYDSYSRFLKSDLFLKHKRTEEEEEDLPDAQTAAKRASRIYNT
inactive: erlotinib -0.044 | [1] 0.048 | [2] 0.076 | [3] 0.009 | [4] -0.03 | [5] 0.002 | [6] 0.073 | [7] -0.015 | [8] -0.069 | [9] 0.036

RPS16 (UniProt P62249)
inactive: erlotinib -0.166 | [1] -0.108 | [2] -0.258 | [3] 0.049 | [4] -0.075 | [5] -0.043 | [6] -0.049 | [7] 0.002 | [8] 0.025 | [9] -0.2

RAVER1 (UniProt E9PAU2)
inactive: erlotinib 0.218 | [1] 0.403 | [2] 0.042 | [3] 0.009 | [4] 0.002 | [5] -0.06 | [6] 0.257 | [7] -0.084 | [8] -0.05 | [9] -0.011

RB1CC1 (UniProt Q8TDY2)
Sequence of UniProt Q8TDY2 (Q8TDY2 whole entry, looked up): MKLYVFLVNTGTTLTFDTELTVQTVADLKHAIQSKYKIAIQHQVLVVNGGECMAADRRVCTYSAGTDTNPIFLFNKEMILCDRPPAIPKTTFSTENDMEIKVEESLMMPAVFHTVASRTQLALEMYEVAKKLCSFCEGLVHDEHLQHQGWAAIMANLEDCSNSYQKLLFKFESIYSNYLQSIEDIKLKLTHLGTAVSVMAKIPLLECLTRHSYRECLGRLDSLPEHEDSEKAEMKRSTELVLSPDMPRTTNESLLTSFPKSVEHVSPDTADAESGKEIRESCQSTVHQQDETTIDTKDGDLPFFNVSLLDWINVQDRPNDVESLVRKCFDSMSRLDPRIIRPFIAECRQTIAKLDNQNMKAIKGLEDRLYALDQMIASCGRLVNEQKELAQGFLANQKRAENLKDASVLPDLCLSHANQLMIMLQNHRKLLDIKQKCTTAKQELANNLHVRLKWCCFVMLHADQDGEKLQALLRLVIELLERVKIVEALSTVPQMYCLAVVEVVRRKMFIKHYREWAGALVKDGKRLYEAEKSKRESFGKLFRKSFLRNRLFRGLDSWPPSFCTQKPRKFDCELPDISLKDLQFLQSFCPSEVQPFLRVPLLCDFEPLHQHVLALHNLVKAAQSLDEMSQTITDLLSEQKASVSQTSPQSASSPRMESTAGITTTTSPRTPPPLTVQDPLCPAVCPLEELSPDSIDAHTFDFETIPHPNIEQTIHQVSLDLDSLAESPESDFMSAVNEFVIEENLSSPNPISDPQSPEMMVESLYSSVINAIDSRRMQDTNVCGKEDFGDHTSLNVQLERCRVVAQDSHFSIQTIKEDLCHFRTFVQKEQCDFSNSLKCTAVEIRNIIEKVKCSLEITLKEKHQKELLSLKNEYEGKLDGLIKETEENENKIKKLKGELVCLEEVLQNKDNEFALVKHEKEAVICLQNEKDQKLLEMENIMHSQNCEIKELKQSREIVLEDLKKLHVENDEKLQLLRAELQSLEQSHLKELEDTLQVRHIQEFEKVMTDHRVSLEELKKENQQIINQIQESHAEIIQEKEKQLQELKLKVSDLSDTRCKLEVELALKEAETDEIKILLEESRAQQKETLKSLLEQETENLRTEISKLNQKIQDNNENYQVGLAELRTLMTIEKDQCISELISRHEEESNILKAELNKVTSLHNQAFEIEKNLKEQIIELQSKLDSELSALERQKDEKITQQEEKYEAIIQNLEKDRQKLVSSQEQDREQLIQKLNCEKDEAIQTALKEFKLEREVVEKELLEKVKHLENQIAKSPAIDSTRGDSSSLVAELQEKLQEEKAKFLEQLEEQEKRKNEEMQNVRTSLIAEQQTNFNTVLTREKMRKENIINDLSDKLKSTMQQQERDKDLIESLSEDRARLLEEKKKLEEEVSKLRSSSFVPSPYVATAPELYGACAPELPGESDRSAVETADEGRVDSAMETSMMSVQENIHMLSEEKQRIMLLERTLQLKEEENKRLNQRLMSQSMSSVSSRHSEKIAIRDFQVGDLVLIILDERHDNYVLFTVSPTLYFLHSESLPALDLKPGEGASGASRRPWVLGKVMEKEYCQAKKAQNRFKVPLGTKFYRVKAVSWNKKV
inactive: erlotinib 0.119 | [1] -0.066 | [2] 0.102 | [3] 0.046 | [4] 0.211 | [5] -0.07 | [6] 0.015 | [7] 0.03 | [8] -0.024 | [9] 0.022

SETMAR (UniProt Q53H47)
Sequence of UniProt Q53H47 (Q53H47 whole entry, looked up): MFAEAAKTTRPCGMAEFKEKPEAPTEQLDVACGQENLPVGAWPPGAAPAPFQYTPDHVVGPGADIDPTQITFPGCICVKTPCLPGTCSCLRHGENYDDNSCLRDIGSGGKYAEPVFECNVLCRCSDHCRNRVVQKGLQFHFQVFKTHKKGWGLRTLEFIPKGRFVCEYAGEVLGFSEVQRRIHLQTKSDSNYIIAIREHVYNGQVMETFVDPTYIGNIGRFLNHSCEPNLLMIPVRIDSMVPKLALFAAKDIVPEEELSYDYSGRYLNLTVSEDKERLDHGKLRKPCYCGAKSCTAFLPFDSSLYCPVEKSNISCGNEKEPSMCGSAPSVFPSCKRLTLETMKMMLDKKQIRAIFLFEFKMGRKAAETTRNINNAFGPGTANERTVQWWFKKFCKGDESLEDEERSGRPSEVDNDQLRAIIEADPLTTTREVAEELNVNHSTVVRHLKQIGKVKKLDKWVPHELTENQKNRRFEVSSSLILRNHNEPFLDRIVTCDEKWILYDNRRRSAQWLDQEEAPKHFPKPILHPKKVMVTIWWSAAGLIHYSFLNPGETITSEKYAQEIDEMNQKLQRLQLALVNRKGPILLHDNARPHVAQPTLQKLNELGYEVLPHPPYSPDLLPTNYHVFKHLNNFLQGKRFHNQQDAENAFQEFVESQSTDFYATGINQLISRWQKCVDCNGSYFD
inactive: erlotinib 0.004 | [1] -0.044 | [2] 0.046 | [3] -0.018 | [4] 0.133 | [5] -0.029 | [6] -0.01 | [7] 0.008 | [8] -0.031 | [9] -0.248

RBM12 (UniProt Q9NTZ6)
inactive: erlotinib 0.092 | [1] 0.187 | [2] 0.123 | [3] -0.022 | [4] 0.117 | [5] -0.003 | [6] -0.008 | [7] 0.011 | [8] -0.046 | [9] 0.006

RNASEH2A (UniProt O75792)
Sequence of UniProt O75792 (O75792 whole entry, looked up): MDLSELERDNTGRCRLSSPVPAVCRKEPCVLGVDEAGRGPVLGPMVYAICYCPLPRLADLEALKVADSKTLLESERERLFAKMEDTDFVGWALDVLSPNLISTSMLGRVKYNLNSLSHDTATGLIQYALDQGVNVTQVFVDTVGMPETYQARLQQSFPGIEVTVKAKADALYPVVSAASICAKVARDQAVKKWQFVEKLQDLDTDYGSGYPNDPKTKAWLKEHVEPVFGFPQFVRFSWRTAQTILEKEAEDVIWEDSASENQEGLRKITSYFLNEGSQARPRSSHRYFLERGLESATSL
inactive: erlotinib 0.041 | [1] 0.085 | [2] -0.062 | [3] 0.019 | [4] 0.119 | [5] -0.038 | [6] -0.026 | [7] 0.065 | [8] -0.016 | [9] -0.115

SLC18B1 (UniProt Q6NT16)
Sequence of UniProt Q6NT16 (Q6NT16 whole entry, looked up): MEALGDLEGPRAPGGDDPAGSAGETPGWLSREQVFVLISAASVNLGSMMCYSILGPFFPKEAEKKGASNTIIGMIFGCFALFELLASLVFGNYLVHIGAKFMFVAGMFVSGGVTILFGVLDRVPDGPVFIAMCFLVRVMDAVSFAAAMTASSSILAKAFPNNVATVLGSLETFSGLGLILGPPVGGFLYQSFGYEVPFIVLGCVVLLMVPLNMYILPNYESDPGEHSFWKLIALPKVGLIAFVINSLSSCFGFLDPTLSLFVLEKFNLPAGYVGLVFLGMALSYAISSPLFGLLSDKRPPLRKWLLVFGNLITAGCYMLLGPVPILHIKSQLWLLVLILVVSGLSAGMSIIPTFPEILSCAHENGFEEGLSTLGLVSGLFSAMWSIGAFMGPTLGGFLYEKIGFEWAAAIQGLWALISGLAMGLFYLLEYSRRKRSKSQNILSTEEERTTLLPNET
inactive: erlotinib -0.011 | [1] -0.09 | [2] 0.067 | [3] 0.06 | [4] 0.108 | [5] 0 | [6] 0.12 | [7] 0.002 | [8] -0.037 | [9] 0.081

RBM48 isoform 2 (UniProt Q5RL73)
inactive: erlotinib -0.048 | [1] 0.017 | [2] -0.065 | [3] -0.026 | [4] 0.053 | [5] 0.055 | [6] -0.144 | [7] 0.042 | [8] 0.118 | [9] -0.115

SACM1L (UniProt Q9NTJ5)
Sequence of UniProt Q9NTJ5 (Q9NTJ5 whole entry, looked up): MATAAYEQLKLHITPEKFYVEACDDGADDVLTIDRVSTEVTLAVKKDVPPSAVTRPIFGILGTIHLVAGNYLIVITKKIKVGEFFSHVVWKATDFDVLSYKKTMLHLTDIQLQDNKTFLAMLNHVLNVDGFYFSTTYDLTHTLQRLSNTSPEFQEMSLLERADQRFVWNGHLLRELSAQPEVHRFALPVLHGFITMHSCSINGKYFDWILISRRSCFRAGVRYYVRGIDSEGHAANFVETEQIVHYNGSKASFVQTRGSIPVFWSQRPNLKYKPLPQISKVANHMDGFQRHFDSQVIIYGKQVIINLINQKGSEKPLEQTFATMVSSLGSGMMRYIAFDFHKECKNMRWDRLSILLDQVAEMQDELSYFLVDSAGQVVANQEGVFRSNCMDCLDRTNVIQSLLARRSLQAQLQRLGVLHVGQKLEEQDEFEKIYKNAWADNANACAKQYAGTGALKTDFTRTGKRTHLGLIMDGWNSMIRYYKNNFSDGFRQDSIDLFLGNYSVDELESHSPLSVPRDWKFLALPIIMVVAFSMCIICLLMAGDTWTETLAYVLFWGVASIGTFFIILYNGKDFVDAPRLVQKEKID
inactive: erlotinib 0.005 | [1] 0.1 | [2] 0.109 | [3] -0.061 | [4] 0.039 | [5] -0.007 | [6] 0.077 | [7] 0.009 | [8] 0.001 | [9] 0.068

RPS6KA2 isoform 2 (UniProt Q15349)
active: [7] -0.473
inactive: erlotinib 0.008 | [1] 0.092 | [2] -0.068 | [3] 0.075 | [4] 0.07 | [5] 0.06 | [6] -0.132 | [8] -0.058 | [9] -0.004

RAB33B (UniProt Q9H082)
inactive: erlotinib 0.059 | [1] 0.031 | [2] 0.028 | [3] -0.029 | [4] -0.08 | [5] -0.012 | [6] -0.079 | [7] 0.025 | [8] -0.016 | [9] 0.118

SDCBP (UniProt O00560)
inactive: erlotinib -0.048 | [1] -0.1 | [2] -0.058 | [3] 0.047 | [4] -0.036 | [5] -0.008 | [6] 0.034 | [7] 0.002 | [8] -0.021 | [9] -0.045

RSRC2 (UniProt Q7L4I2)
inactive: erlotinib 0.023 | [1] -0.01 | [2] -0.009 | [3] -0.012 | [4] -0.05 | [5] 0.018 | [6] 0.019 | [7] -0.032 | [8] 0 | [9] 0.012

SDHAF4 (UniProt Q5VUM1)
Sequence of UniProt Q5VUM1 (Q5VUM1 whole entry, looked up): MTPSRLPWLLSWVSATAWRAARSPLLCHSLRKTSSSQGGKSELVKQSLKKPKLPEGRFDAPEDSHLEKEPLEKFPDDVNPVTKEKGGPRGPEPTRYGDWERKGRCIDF
inactive: erlotinib 0 | [1] 0.104 | [2] 0.026 | [3] 0.031 | [4] 0.118 | [5] 0.033 | [7] -0.117 | [8] 0.054 | [9] 0.094

RBM27 (UniProt Q9P2N5)
inactive: erlotinib 0.034 | [1] 0.079 | [2] 0.003 | [3] 0.022 | [4] -0.039 | [5] -0.01 | [6] -0.067 | [7] 0.022 | [8] -0.061 | [9] -0.128

SCAMP2 (UniProt O15127)
inactive: erlotinib 0.014 | [1] 0.141 | [2] 0.081 | [3] 0.011 | [4] -0.154 | [5] 0.063 | [6] 0.055 | [7] 0.057 | [8] -0.116 | [9] 0.087

RSF1 (UniProt Q96T23)
inactive: erlotinib 0.034 | [1] 0.152 | [2] 0.031 | [3] 0.126 | [4] 0.039 | [5] 0.012 | [6] 0.089 | [7] -0.057 | [8] 0.01 | [9] 0.006

RPRD1B (UniProt Q9NQG5)
inactive: erlotinib -0.065 | [1] 0.086 | [2] 0.036 | [3] 0.028 | [4] 0.063 | [5] 0.052 | [6] 0.042 | [7] -0.005 | [8] 0.009 | [9] -0.046

RARS (UniProt P54136)
inactive: erlotinib 0.023 | [1] 0.011 | [2] -0.169 | [3] -0.007 | [4] 0.019 | [5] 0 | [6] -0.046 | [7] -0.005 | [8] 0.07 | [9] -0.155

RTN4IP1 (UniProt Q8WWV3)
Sequence of UniProt Q8WWV3 (Q8WWV3 whole entry, looked up): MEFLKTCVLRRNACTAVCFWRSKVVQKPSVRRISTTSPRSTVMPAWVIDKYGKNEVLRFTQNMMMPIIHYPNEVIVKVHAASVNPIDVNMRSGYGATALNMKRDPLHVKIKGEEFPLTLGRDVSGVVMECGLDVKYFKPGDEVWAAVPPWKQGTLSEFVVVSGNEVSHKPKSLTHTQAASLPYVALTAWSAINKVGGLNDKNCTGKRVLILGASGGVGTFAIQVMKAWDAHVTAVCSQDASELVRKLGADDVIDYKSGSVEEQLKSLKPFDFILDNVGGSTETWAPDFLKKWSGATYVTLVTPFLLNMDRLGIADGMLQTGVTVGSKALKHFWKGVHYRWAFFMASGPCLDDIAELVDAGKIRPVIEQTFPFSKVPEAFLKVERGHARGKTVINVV
inactive: erlotinib 0.016 | [1] 0 | [2] 0.041 | [3] 0.066 | [4] 0.048 | [5] -0.08 | [6] 0.014 | [7] 0.027 | [8] -0.064 | [9] 0.074

RAC1 (UniProt P63000)
inactive: erlotinib -0.066 | [1] -0.062 | [2] -0.003 | [3] 0.053 | [4] -0.194 | [5] 0.015 | [6] 0.048 | [7] -0.05 | [8] 0.017 | [9] 0.005

RNF187 (UniProt Q5TA31)
inactive: erlotinib 0.095 | [1] -0.05 | [2] -0.061 | [3] -0.028 | [4] 0.101 | [5] -0.028 | [6] -0.067 | [7] 0.008 | [8] 0.017 | [9] -0.056

RRAGB (UniProt Q5VZM2)
inactive: erlotinib -0.028 | [1] 0.047 | [2] 0.004 | [3] 0.023 | [4] -0.13 | [5] 0 | [6] 0.021 | [7] 0.082 | [8] -0.048 | [9] 0.037

RAB8B (UniProt Q92930)
Sequence of UniProt Q92930 (Q92930 whole entry, looked up): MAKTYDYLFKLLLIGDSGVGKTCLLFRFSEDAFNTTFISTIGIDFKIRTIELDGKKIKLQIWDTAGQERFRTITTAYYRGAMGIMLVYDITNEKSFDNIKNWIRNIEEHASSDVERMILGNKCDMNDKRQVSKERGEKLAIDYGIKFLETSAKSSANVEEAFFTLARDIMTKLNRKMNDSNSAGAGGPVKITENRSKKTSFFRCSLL
active: [2] 0.332
inactive: erlotinib 0.258 | [1] 0.085 | [3] 0.028 | [4] -0.02 | [5] 0.145 | [6] 0.029 | [7] 0.012 | [8] 0.027 | [9] -0.043

RNF2 (UniProt Q99496)
inactive: erlotinib -0.014 | [1] 0.116 | [2] -0.013 | [3] -0.231 | [4] -0.057 | [5] -0.004 | [7] -0.053 | [8] -0.103 | [9] -0.006

RB1 (UniProt P06400)
inactive: erlotinib -0.007 | [1] 0.041 | [2] 0.012 | [3] 0.016 | [4] 0.124 | [5] 0.04 | [6] 0.034 | [7] -0.114 | [8] -0.065 | [9] -0.02

RRP9 (UniProt O43818)
Sequence of UniProt O43818 (O43818 whole entry, looked up): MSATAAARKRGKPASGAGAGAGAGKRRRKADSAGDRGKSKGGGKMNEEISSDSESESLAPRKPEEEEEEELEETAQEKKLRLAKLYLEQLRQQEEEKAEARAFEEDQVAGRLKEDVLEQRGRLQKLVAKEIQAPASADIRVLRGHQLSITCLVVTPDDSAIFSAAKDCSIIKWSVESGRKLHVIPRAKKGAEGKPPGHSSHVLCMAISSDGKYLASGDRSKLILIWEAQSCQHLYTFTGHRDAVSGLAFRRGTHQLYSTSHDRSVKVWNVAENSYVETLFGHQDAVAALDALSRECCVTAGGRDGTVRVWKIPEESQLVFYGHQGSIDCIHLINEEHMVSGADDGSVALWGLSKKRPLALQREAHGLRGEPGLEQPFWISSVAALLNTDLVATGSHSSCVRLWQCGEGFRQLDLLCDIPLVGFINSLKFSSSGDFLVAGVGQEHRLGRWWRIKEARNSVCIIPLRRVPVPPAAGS
inactive: erlotinib 0.018 | [1] -0.04 | [2] -0.099 | [3] -0.004 | [4] -0.042 | [5] 0.03 | [6] -0.114 | [7] -0.085 | [8] -0.081 | [9] -0.016

RAC3 (UniProt P60763)
inactive: erlotinib 0.05 | [1] -0.016 | [2] 0.029 | [3] -0.042 | [4] 0.009 | [5] 0.02 | [6] -0.009 | [7] -0.09 | [8] -0.007 | [9] 0.005
